Only some compounds are listed: those with a hit (about 2.4% of all), similar ones and a draw of the others.
POLB inh – inhibitors of human DNA polymerase beta. P06746. Pol beta primer extension/strand displacement, fluorescence kinetic. Potency, µM (highest dose often 114 µM), for the others: at the top dose activity change, negative = inhibition, actives largely listed as inhibitors. hit rate 1.3% among 340,000. AID 485314; also: % is scaled to controls: 0 for no effect and ±100 for the full control effect
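Curves were derived by four-parameter Hill fits of normalized qHTS data. The kinetic fluorescent primer-extension read was taken at 0 and 10 min after 50 nM substrate, following a 15 min room-temperature preincubation of 10 nM enzyme with compounds.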
Pol kappa inh-1 – inhibitors of human DNA polymerase kappa | Q9UBT6 | purified Pol kappa, fluorescent DNA synthesis assay, 10 min | Potency, µM (top dose mostly 107 µM), for the others: top-dose activity, negative = inhibition, usual class: inhibitors | hit rate 0.53% among 400,000; also: % is scaled to controls: 0 for no effect and ±100 for the full control effect
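10 nM Pol kappa preincubated 15 min at room temperature with compounds, then reaction started with substrate at 50 nM final. Fluorescence read kinetically at 0 and 10 min; buffer-only wells served as negative control.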
POLI inh – blocks human DNA polymerase iota activity; Q9UNA4; Pol iota fluorescent replication assay, 10 min; Potency, µM (titrated, usually from 115 µM), without a hit: at the highest dose activity, negative = inhibition, actives largely listed as inhibitors; hit rate 1% among 390,000; AID 588590
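Fluorescent replication assay read twice, at 0 min and 10 min after adding 50 nM (final) substrate. Enzyme (10 nM) and compounds were first incubated 15 min at room temperature; enzyme-free buffer wells were negative controls.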
Pol eta inh-1 – DNA polymerase eta (human) inhibition. Q9Y253. recombinant Pol eta, fluorescent DNA replication assay. Potency, µM (top dose mostly 114 µM), for the others: top-dose activity change, negative = inhibition, most hits filed as inhibitors. hit rate 1.2% among 390,000; also: % is scaled to controls: 0 for no effect and ±100 for the full control effect
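Pol eta (10 nM) was preincubated with compounds for 15 min at room temperature, after which fluorescent replication substrate (50 nM final) was added to start the reaction. Fluorescence was read kinetically at 0 and 10 min.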
FEN1 inh-1 – blocks human flap endonuclease 1; P39748; Recombinant FEN1 flap cleavage, fluorescence, 15 min; Potency, µM (doses to about 114 µM), for the others: top-dose activity change, negative = inhibition, usual class: inhibitors; hit rate 0.35% among 390,000; also: % is scaled to controls: 0 for no effect and ±100 for the full control effect; nearly all actives have a fitted effect of over 65% in size
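Compounds are tested as a concentration series against 10 nM FEN1; after a 15 min room-temperature preincubation, 50 nM substrate starts cleavage, with plate reads at 0 and 15 min. Normalized responses are fitted by a Hill equation.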
WRN helicase inh-1 – inhibitors of human WRN helicase. Q14191. WRN helicase unwinding, fluorescent forked duplex, kinetic. Potency, µM (titrated, usually from 114 µM), for the others: top-dose activity change, negative = inhibition, most hits filed as inhibitors. hit rate 0.46% among 360,000. AID 651768; also: % is scaled to controls: 0 for no effect and ±100 for the full control effect; nearly all actives have a fitted effect of over 55% in size
Target sequence (Q14191 whole entry, looked up): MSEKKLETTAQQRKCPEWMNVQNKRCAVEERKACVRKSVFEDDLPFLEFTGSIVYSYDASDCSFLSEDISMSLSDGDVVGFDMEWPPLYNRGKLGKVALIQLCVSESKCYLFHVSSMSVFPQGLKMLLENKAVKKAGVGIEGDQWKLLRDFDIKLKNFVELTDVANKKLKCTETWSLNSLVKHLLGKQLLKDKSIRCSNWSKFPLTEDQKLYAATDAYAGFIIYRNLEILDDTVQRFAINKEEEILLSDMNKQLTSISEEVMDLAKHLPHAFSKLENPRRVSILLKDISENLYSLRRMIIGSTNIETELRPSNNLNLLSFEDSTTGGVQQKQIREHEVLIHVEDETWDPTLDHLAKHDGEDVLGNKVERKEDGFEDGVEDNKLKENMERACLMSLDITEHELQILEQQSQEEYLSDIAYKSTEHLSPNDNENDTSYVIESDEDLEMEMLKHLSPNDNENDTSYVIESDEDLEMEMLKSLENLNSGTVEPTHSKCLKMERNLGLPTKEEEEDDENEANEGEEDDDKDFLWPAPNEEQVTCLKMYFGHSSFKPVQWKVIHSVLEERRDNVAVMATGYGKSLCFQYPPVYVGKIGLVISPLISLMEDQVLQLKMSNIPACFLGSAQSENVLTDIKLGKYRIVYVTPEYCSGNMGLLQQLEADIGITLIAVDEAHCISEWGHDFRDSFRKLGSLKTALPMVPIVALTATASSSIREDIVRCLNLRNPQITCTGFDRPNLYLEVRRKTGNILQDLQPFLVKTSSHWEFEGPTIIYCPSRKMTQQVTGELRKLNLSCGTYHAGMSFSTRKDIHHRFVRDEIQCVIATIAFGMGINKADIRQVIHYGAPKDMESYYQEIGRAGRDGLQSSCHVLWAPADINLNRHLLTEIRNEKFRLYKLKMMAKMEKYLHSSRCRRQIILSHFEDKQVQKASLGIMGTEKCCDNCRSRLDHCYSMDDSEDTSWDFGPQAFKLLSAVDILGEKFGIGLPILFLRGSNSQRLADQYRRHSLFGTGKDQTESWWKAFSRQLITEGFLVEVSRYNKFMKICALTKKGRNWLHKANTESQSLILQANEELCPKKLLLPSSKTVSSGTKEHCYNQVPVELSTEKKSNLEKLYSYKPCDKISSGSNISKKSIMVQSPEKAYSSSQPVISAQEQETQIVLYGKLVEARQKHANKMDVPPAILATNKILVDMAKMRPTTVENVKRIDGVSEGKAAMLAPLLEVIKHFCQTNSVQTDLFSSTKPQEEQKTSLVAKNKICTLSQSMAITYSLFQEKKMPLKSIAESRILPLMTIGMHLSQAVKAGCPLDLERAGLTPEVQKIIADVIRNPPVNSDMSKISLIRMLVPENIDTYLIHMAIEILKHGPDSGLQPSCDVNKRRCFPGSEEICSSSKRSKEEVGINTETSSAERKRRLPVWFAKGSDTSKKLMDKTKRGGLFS
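Primary qHTS, 1536-well format. 20 nM WRN + compound, 15 min RT; start with 100 nM forked fluorophore/quencher duplex, 2 mM ATP (final); kinetic read ex 525/em 598 nm.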
PGK validate – TbPGK inhibition, hit validation. TbPGK coupled GAPDH assay, Kinase-Glo luminescence. AID 686980. hit rate 79% among 500. shares compounds with Pol kappa inh-1. Potency, µM (highest dose often 57.5 µM), without a hit: at the top dose activity change, negative = inhibition, most hits filed as inhibitors; also: % is scaled to controls: 0 for no effect and ±100 for the full control effect; nearly all actives have a fitted effect of over 65% in size
POLI cherry-pick – Inhibitors of human DNA polymerase iota, confirmation; shares compounds with Pol kappa inh-1; Pol iota primer extension, TAMRA/BHQ fluorescence; Potency, µM, most hits filed as inhibitors; hit rate 77% among 1,500
Pol kappa inh-2 – Pol kappa (human) inhibition, cherry-pick confirmation. hit rate 76% among 920. purified Pol-kappa, fluorescent strand-displacement substrate. shares compounds with Pol eta inh-1. AID 720501. Potency, µM, actives largely listed as inhibitors
Pol eta inh-2 – Pol eta (human) inhibition, cherry-pick confirmation | shares compounds with Pol eta inh-1 | Pol eta primer extension, TAMRA/BHQ fluorescence, 10 min | Potency, µM, most hits filed as inhibitors | hit rate 64% among 2,600 | AID 720502
FEN1 inh-2 – FEN1 inhibition, cherry-pick retest. shares compounds with FEN1 inh-1. FEN1 flap cleavage, TAMRA/BHQ2 fluorogenic DNA substrate. Potency, µM, hits mostly inhibitors. hit rate 79% among 880. AID 720498; also: nearly all actives have a fitted effect of over 60% in size
WRN helicase inh-2 – confirmation of human WRN helicase inhibitors | AID 720497 | Potency, µM (doses to about 57.1 µM), inactives show top-dose activity, negative = inhibition, hits mostly inhibitors | shares compounds with WRN helicase inh-1 | hit rate 63% among 610 | WRN helicase DNA unwinding, fluorescence kinetic; also: nearly all actives have a fitted effect of over 65% in size
TO DNA binding – DNA binding via thiazole orange displacement | shares compounds with WRN helicase inh-1 | thiazole orange DNA binding displacement, fluorescence | Potency, µM (doses to about 57.1 µM), without a hit: at the top dose activity change, negative = inhibition, most hits filed as inhibitors | hit rate 10% among 610 | AID 720499;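 also: drop in dye fluorescence marks compound binding to DNA; % is scaled to controls: 0 for no effect and ±100 for the full control effect; nearly all actives have a fitted effect of over 60% in size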
BLM helicase inh – counter-screen for WRN helicase inhibitors: human BLM helicase inhibition; Recombinant BLM helicase DNA unwinding, red fluorescence; hit rate 60% among 610; shares compounds with WRN helicase inh-1; Potency, µM (top dose mostly 57.1 µM), for the others: top-dose activity change, negative = inhibition, actives largely listed as inhibitors; also: nearly all actives have a fitted effect of over 60% in size
The depositor's hits bear a star; i = inactive; ? = inconclusive; · = no result given; ! = a repeat was not active; [ ] = dose if it differs, or a comment. Calls follow the shape of the dose curve; as a rule, active = well fitted curve in the direction sought with a large enough effect; inconclusive = small, poorly fitted or top-dose-only effect, or another doubt; inactive = no such curve, though single readings can be large; an effect the other way counts as inactive or inconclusive. Potency is read from the fitted curve at half-maximal effect.

SMILES	POLB inh	Pol kappa inh-1	POLI inh	Pol eta inh-1	FEN1 inh-1	WRN helicase inh-1	POLI cherry-pick	Pol eta inh-2	WRN helicase inh-2	TO DNA binding	BLM helicase inh	others
CC(=O)c1c(C)oc(C)c1CSCc1ccc(C(=O)O)o1	13µM*	32µM*	7.9µM*	6.3µM*	-17%	?	47*	?	9.6µM*	-4%	19µM*
CCN(CC)CCCNc1ccc2ncn3c4ccc(O)cc4c(=O)c1c23	·	79µM*	?	?	10µM*	25µM*	42*	·	22µM*	i	-62%	FEN1 inh-2=8.5*
O=C(O)c1ccccc1NS(=O)(=O)c1ccc(NN=Cc2ccccc2F)c([N+](=O)[O-])c1	·	?	56µM*	28µM*	?	79µM*	?	60*	24µM*	?	22µM*	FEN1 inh-2=76*
Cc1ccc(C(=O)C2C(=O)c3ccccc3C2=O)cc1	13%	-1%[60.1 µM]	-14%	3%	-8%	-6%	·	·	·	·	·
O=C(CSc1nc2ccccc2n1CCc1ccccc1)c1ccc(O)c(O)c1	0.5µM*	?	2.8µM*	3.2µM*	56µM*	7.9µM*	3*	3*	6.8µM*	17µM*	1.5µM*	PGK validate=1.5µM*;FEN1 inh-2=67*
O=C(Cn1c2ccccc2c(=O)c2ccccc21)N/N=C/c1cc([N+](=O)[O-])ccc1N1CCCCCC1	2.5µM*	-7%	45%	2.8µM*	-20%	11µM*	?	·	6.1µM*	19%	1.1µM*
O=C(CSc1nc2[nH]ncc2c(=O)[nH]1)Nc1cccc(Cl)c1	·	6%	-8%	-15%	-1%	-7%	·	·	·	·	·
Cc1cccc(N=C2NC(=O)/C(=C/C=C/c3ccco3)S2)c1C	2.5µM*	14µM*	3.5µM*	1.8µM*	45µM*	32µM*	67*	27*	15µM*	27µM*	8.6µM*	FEN1 inh-2=76*
Cc1nc(-c2ccc(F)cc2)sc1CCNC(=O)c1ccco1	2%	1%[60.1 µM]	22%	-13%	1%	·	·	·	·	·	·
O=Cc1coc2ccc3ccccc3c2c1=O	?	-25%	168%	-8%	2%	?	·	·	·	·	·	PGK validate=?
O=C(O)C1NCc2[nH]cnc2C1c1ccccc1 (stereo not drawn)	·	·	·	·	·	·	60*	?	-27%	-3%	?
CCOc1ncccc1C(=O)NNC(=O)c1cccc(S(=O)(=O)Nc2ccc(OC)cc2)c1	-27%	-3%	4%	-11%	12%	?	·	·	-23%	-8%	-14%
CC(=O)O[C@@H]1[C@H]2[C@@H](C[C@@H](C)[C@@H]3C=CC(=O)[C@@]13C)OC(=O)[C@@H]2C	1%	6%	-24%	6%	4%	-3%	·	·	·	·	·
O=C1CC(c2ccc(O)c(O)c2)Oc2c1ccc(O)c2O (stereo not drawn)	0.4µM*	1.8µM*	1.6µM*	0.79µM*	3.5µM*	3.2µM*	3.4*	3.4*	1.1µM*	?	0.96µM*	PGK validate=0.92µM*;FEN1 inh-2=34*
CC(=O)Nc1cccc(NC(=O)c2c(-c3ccccc3)c(-c3ccccc3)nn(C)c2=O)c1	27%	0%	-4%	-20%	-16%	·	·	·	·	·	·
O=C(Cc1cccs1)Nc1ccccc1	70%	-1%	6%	-18%	-2%	-5%	·	·	·	·	·
CN(C)C(=O)c1ccc(-c2nc(NCc3ccccc3)c3ccccc3n2)cc1	·	-6%[60.1 µM]	·	·	·	·	·	·	·	·	·
COCCCNC(=O)c1cccn2c(=O)c3cc4ccccc4cc3nc12	3%	-12%	18%	?	?	-12%	·	·	·	·	·	FEN1 inh-2=?
Cc1ccc(-c2nn3cnnc3s2)cc1NC(=O)c1ccc(-c2cccc(Cl)c2)o1	·	·	·	·	·	·	27*	76*	?	163%	?	Pol kappa inh-2=?
CN1CCN(c2ncc3nc(-c4cccs4)c(=O)n(C[C@H]4CCCO4)c3n2)CC1	·	-18%[60.1 µM]	·	·	·	·	·	·	·	·	·
Oc1ccc(C2CNCCc3c2cc(O)c(O)c3Cl)cc1 (stereo not drawn)	?	-1%[60.1 µM]	14µM*!	?	9%	?	?	·	19µM*	-1%	24µM*
O=C(COc1ccc(/C=N/NC(=O)c2ccccc2O)cc1)Nc1ccc([N+](=O)[O-])cc1	-11%	9%	?	?	3%	17µM*	34*	60*	11µM*	?	4.8µM*
COC(=O)c1ccccc1NC(=O)CCS(=O)(=O)c1ccc(Br)cc1	2.5µM*	20µM*	-99%	3.5µM*	?	25µM*	21*	27*	9.6µM*	-8%	2.4µM*	PGK validate=?;Pol kappa inh-2=15*
